Pf growth 48h: Primary qHTS for delayed death inhibitors of the malarial parasite plastid, 48 hour incubation | P. falciparum luciferase growth in erythrocytes, 48 h | Potency, µM (doses to about 28.7 µM), without a hit: at the top dose activity change, negative = inhibition, usual class: inhibitors | actives 5.9% (n = 310,000); further: potency means the concentration at half of the fitted maximal effect; on the % scale 0 is the no-effect control and ±100 the full control effect
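Erythrocytes infected with P. falciparum carrying an integrated firefly luciferase reporter (2% hematocrit, 0.1% parasitemia final) were exposed to compounds in RPMI 1640 with 0.5% Albumax at 37 C, 5% CO2. Growth inhibition was scored as reduced luminescence.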
Shiga inhibitor: A qHTS for Small Molecule Inhibitors of Shiga Toxin | Vero cells, Shiga toxin protein synthesis inhibition reporter | inhibition, % at 38.7 µM | actives 9.2% (n = 290,000); in the data active means inhibition mostly above about 28%, no sharp cut-off; inactive means mostly below about 43%; further: 0% is about no effect
Pf growth 96h: Primary qHTS for delayed death inhibitors of the malarial parasite plastid, 96 hour incubation | AID 504834, 2011 | P. falciparum luciferase reporter growth, 96 h | actives 6.9% (n = 320,000) | Potency, µM (highest dose often 28.7 µM), for inactives: top-dose activity change, negative = inhibition, hits mostly inhibitors; further: potency means the concentration at half of the fitted maximal effect; on the % scale 0 is the no-effect control and ±100 the full control effect
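Two parasite generations (96 h, 37 C, 5% CO2) of compound exposure in infected erythrocytes (0.05% parasitemia, 2% hematocrit). Luciferase-reporter P. falciparum; decreased luminescence indicates inhibited growth, aimed at apicoplast-acting delayed death.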
CHX counter: Cycloheximide Counterscreen for Small Molecule Inhibitors of Shiga Toxin. cell reporter, cycloheximide protein synthesis inhibition counterscreen. max response, %. actives 12% (n = 300,000). AID 2314, 2010; in the data active means max response mostly above about 13%, no sharp cut-off; inactive means mostly below about 14%; further: read at 38.3 µM for the half of the compounds with a filed dose; 0% is about no effect
Lassa entry inh: qHTS for Inhibitors of binding or entry into cells for Lassa Virus; Lassa virus pseudotype entry inhibition, cell reporter; actives 1.2% (n = 300,000); Potency, µM (highest dose often 37.9 µM), inactives show at the top dose activity change, negative = inhibition, hits mostly inhibitors; calls by dose curve; tested in HEK293 cells; further: potency means the concentration at half of the fitted maximal effect; on the % scale 0 is the no-effect control and ±100 the full control effect; nearly all actives have a fitted effect of over 50% in size
Marburg entry inh: qHTS for inhibitors of binding or entry into cells for Marburg Virus; Marburg virus pseudotyped entry inhibition, cell reporter; Potency, µM (top dose mostly 37.8 µM), without a hit: top-dose activity change, negative = inhibition, hits mostly inhibitors; actives 1.8% (n = 300,000); AID 540276, 2011; calls by dose curve; tested in HEK293 cells; further: potency means the concentration at half of the fitted maximal effect; on the % scale 0 is the no-effect control and ±100 the full control effect
Starred values were filed as active, the others as inactive; i = inactive; ? = inconclusive; · = not tested or not shown; + = active, no number; ! = a repeat was not active; [ ] = dose if it differs, or a comment. Rows were chosen to be rich in hits. Some 19% of all compounds tested hit in one or more screens of this group. Unless noted, the call rests on the fitted dose curve; in most records, active means well fitted inhibition curve with a large enough effect; inconclusive means small, poorly fitted or top-dose-only effect, or another doubt; inactive means no such curve, though single readings can be large or run the other way.

SMILES	Pf growth 48h	Shiga inhibitor	Pf growth 96h	CHX counter	Lassa entry inh	Marburg entry inh
Cc1ccc(/C=C/C(=O)NCCc2cccc(Cl)c2)o1	-26.7%	·	-1.0%	28.7*	-0.6%	2.3%
COc1ccc(Nc2nc3ccccc3nc2NS(=O)(=O)c2cccs2)cc1	13.0%	-4.3	7.1%	-3.4	-2.1%	-12.8%
COc1cccc(-c2nn3c(-c4ccco4)nnc3s2)c1	10.1%	36.5	8.28µM*	4.4	-20.7%	?
Cc1ccccc1NS(=O)(=O)c1ccc(OCC(=O)NCC2CCCO2)cc1 (stereo not drawn)	?	21.0	-20.5%	-1.5	?	10.1%
Fc1cccc(Nc2ncnc3[nH]ncc23)c1	38.4%	0.8	18.4%	-4.9	·	·
N#Cc1nc(-c2ccco2)oc1NCCc1ccccc1	-3.6%	27.2*	-6.4%	27.5*	18.3%	?
CCOc1ccc(N=Cc2c(O)cc(C)oc2=O)cc1	6.4%	-4.0	7.6%	-3.4	·	·
CC(Sc1nc2ccccc2s1)C(=O)NCc1ccc2c(c1)OCO2 (stereo not drawn)	34.4%	+	17.0%	20.2*	12.1%	17.8%
CC(=O)Nc1ccc(S(=O)(=O)NCC(=O)OCC(=O)NC(=O)c2cccn2C)cc1	-3.8%	3.3	43.0%	-1.0	22.8%	0.8%[46.1 µM]
COCCCNc1oc(-c2ccccc2F)nc1C#N	·	34.5	20.7%	24.0*	·	·
O=C(C=Cc1ccccc1)N1CCCCC1	·	·	·	·	0.0%[46.1 µM]	?
O=C(Cc1ccccc1)Nc1ccccc1C(=O)NCC1CCCO1 (stereo not drawn)	-7.8%	3.6	13.1µM*	9.7	-13.5%	28.6%
COc1cc2ccccc2cc1C(=O)OCC(=O)N(CC(C)C)c1c(N)n(Cc2ccccc2)c(=O)[nH]c1=O	10.4µM*	·	?	·	-24.8%	-20.3%
CC(Sc1nc(N2CCOCC2)c2c(c1C#N)CC(C)(C)OC2)C(=O)Nc1ccccc1 (stereo not drawn)	13.1µM*	8.1	·	-1.3	-3.9%	?
C[C@@]12CCC=C[C@H]1[C@H](c1ccc3ccccc3c1)N(Cc1ccccc1)C2=O	?	-9.4	9.28µM*	-2.2	·	·
Cc1ccc(C)c(OCC(=O)N2CCCN(C)CC2)c1	0.9%	-1.6	31.2%	-2.1	13.3%	19.8%
O=C(c1ccc(S(=O)(=O)Cc2ccccc2Cl)c([N+](=O)[O-])c1)N1CCN(c2ccccn2)CC1	?	-6.6	13.1µM*	-3.8	-3.8%	?
COc1cc2c(cc1OC)CN(c1ccc([N+](=O)[O-])c(C(F)(F)F)c1)CC2	?	-6.2	?	-3.1	-17.5%	-15.6%
Cn1c(C(=O)NC2CCCCCC2)cc2c(=O)n(C)c3ccccc3c21	·	15.0	-8.0%	-2.9	·	·
C/C(=N/NC(=O)c1cccc(N2CCCC2=O)c1)c1ccncc1	68.2%	55.1*	5.7%	47.9*	?	?
COC(=O)c1c(C)n(-c2ccccc2)c2ccc(O)cc12	?	-15.5	·	-2.7	?	?
OCCC1CN(Cc2nc(-c3ccccc3)cs2)CCN1C1CCCC1 (stereo not drawn)	?	-3.2	-16.0%	-1.1	·	·
COc1cc(C2C3=C(Nc4ncnn42)c2ccccc2CC3)cc(OC)c1OC (stereo not drawn)	?	-34.8	?	-5.6	?	0.731µM*!
COc1cccc(Oc2c(C)oc3c(CN4CCCCC4)c(O)ccc3c2=O)c1	-24.1%	-7.4	-24.2%	1.2	·	·
Cc1onc(-c2ccccc2Cl)c1C(=O)O/N=C(\N)c1ccc([N+](=O)[O-])o1	3.7µM*	6.9	14.7µM*	1.4	·	·
COc1ccccc1CN(C)C(=O)c1sccc1-c1ccccc1	-13.2%	18.8	?	10.0	-21.7%	-20.0%
CCOc1cccc2cc(C(=O)NCc3cccnc3)c(=O)oc12	17.6%	32.8	2.33µM*	12.2	9.2%	13.9%
COc1ccc(Nc2nc(-c3ccncc3)nc3ccccc23)cc1	·	-5.0	0.7%	-5.1	-9.6%[46.1 µM]	2.82µM*

Screens deposited in PubChem BioAssay by National Center for Advancing Translational Sciences (NCATS).
